The target in assay [1] is Cellular tumor antigen p53 (Homo sapiens) (UniProt P04637). As to the kind of experiment: Primary qHTS for small molecule compounds that upregulate eGFP-tagged delta133p53alpha (in N-terminal) cells. (AID 2060322).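 Note: 0% = DMSO vehicle and 100% = reference activator; nearly all actives have a fitted effect of over 75% in size.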 The note with it: NCI-H358 eGFP-delta133p53alpha fluorescence, 24 h; activation: hits give high values. The method in brief: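 NCI-H358 cells pre-induced 24 h with 10 ng/ml doxycycline to express N-terminal eGFP-delta133p53alpha, then dosed 24 h at 37C without doxycycline; fixed, Hoechst-stained, GFP intensity by laser scanning cytometry, normalized to DMSO (0%) and 57.5 uM 5-azacytidine (100%).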
On the technique in general: In qHTS, concentration-response curves come from the screen itself.

Assay [2] shares this target. As to the kind of experiment: Primary qHTS for small molecule compounds that upregulate eGFP-tagged delta133p53alpha (in C-terminal) cells. (AID 2060324). Note: potency is the fitted concentration of half-maximal effect. The note with it: NCI-H358 delta133p53alpha-eGFP (C-terminal tag), GFP fluorescence imaging, 24 h; series mostly up to 57.5 µM. The procedure, abridged: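 C-terminal eGFP-tagged delta133p53alpha NCI-H358 line; dox-induced (100 ng/ml, 24 h) then plated without dox; compounds pinned in titration, 24 h 37 °C/5% CO2; PFA fix, Hoechst nuclei; GFP by LSC.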

In assay [3] the target is Aldehyde dehydrogenase, mitochondrial (Homo sapiens) (UniProt P05091). As to the kind of experiment: qHTS for Inhibitors of the Aldehyde Dehydrogenase Family (ALDH2) Validation screens (AID 2061302; active = well fitted inhibition curve with a large enough effect; title and protocol of this record describe different tests; note: potency is the fitted concentration of half-maximal effect). The note with it: ALDH inhibition qHTS; series mostly up to 42.6 µM.
Assay [4] has as its target Retinaldehyde dehydrogenase 3 (Homo sapiens) (UniProt P47895). As to the kind of experiment: qHTS for Inhibitors of the Aldehyde Dehydrogenase Family (ALDH1A3) Validation screen (AID 2061312). Note: % is set by controls: 0 for no effect and ±100 for the full control effect; nearly all actives have a fitted effect of over 45% in size. As to conditions: ALDH1A3 enzyme inhibition qHTS validation, fluorescence; series mostly up to 84.7 µM.
The nature of assay [5]: BET inhibitor-based combinations targeting novel dependencies in MECOM-rearranged (r) AML: SET-2 cell line (AID 2202231).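 For viability: plate controls were DMSO treated cells for no effect and wells without cells for full effect.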 Note: nearly all actives have a fitted effect of over 35% in size. Note: potency is the fitted concentration of half-maximal effect. As to conditions: SET-2 AML cells viability, CellTiter-Glo luminescence, 48 h; viability: hits give low values, concentration not given here. The method in brief: (§1)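 Each compound was tested at eleven concentrations on cells seeded at 500/well. After two days' incubation, ATP-based luminescence reported viability; responses relative to DMSO and blank wells yielded AUC and cell-line-centred Z-AUC.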
For orientation: In ATP-based viability assays light output follows the ATP content of the culture.

A short description of assay [6]: BET inhibitor-based combinations targeting novel dependencies in MECOM-rearranged (r) AML: OCI-AML3 cell line (AID 2202232). Note: nearly all actives have a fitted effect of over 35% in size. Note: potency is the fitted concentration of half-maximal effect. The note with it: CellTiter-Glo luminescence, 48 h; Potency: OCI-AML3 viability; series mostly up to 46 µM. The method in brief: as §1
Assay [7] is described as follows: BET inhibitor-based combinations targeting novel dependencies in MECOM-rearranged (r) AML: MV-4-11 cell line (AID 2202233). Note: nearly all actives have a fitted effect of over 45% in size. Note: potency is the fitted concentration of half-maximal effect. The note with it: MV-4-11 AML viability, CellTiter-Glo luminescence, 48 h; series mostly up to 46 µM. The procedure, abridged:
(§2)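 First, 500 cells per well were seeded; next, drugs were pinned as 11-point doses; then plates sat 48 hr in the incubator; finally CellTiter-Glo was added and luminescence read, with AUC and Z-AUC computed.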

Assay [8] is described as follows: BET inhibitor-based combinations targeting novel dependencies in MECOM-rearranged (r) AML: HNT-34 cell line (AID 2202234). Note: nearly all actives have a fitted effect of over 35% in size. Note: potency is the fitted concentration of half-maximal effect. The note with it: HNT-34 AML viability, CellTiter-Glo luminescence, 48 h; series mostly up to 46 µM. The procedure, abridged:
as §2

Assay [9] can be described thus: BET inhibitor-based combinations targeting novel dependencies in MECOM-rearranged (r) AML: UCSD-AML1 cell line (AID 2202235). Note: nearly all actives have a fitted effect of over 40% in size. Note: potency is the fitted concentration of half-maximal effect. The note with it: UCSD-AML1 AML cells viability, CellTiter-Glo, 48 h; series mostly up to 46 µM. The procedure, abridged: as §2
Assay [10] is described as follows: BET inhibitor-based combinations targeting novel dependencies in MECOM-rearranged (r) AML: AML-191 cell line (AID 2202236; note: nearly all actives have a fitted effect of over 35% in size; note: potency is the fitted concentration of half-maximal effect). As to conditions: AML-191 viability, CellTiter-Glo luminescence, 48 h; series mostly up to 46 µM. The procedure, abridged: as §1
Assay [11] can be described thus: BET inhibitor-based combinations targeting novel dependencies in MECOM-rearranged (r) AML: AML-194 cell line (AID 2202237; note: nearly all actives have a fitted effect of over 40% in size; note: potency is the fitted concentration of half-maximal effect). The note with it: AML-194 (MECOM-r AML) viability, CellTiter-Glo, 48 h; series mostly up to 46 µM. The procedure, abridged:
as §1

Molecules are shown by their SMILES. “And” between values parts separate entries of the source, which are not always exact repeats. Equal entries are not always repeated. Results filed as inconclusive are left out. A number with no mark means an inactive call. The source made the active and inactive calls. Unless noted, calls come from the whole dose curve; as a rule, active = well fitted curve in the direction sought with a large enough effect; inconclusive = small, poorly fitted or top-dose-only effect, or another doubt; inactive = no such curve, though single readings can be large; an effect the other way counts as inactive or inconclusive.

Chain of Cellular tumor antigen p53 (Homo sapiens) (P04637 whole entry, looked up): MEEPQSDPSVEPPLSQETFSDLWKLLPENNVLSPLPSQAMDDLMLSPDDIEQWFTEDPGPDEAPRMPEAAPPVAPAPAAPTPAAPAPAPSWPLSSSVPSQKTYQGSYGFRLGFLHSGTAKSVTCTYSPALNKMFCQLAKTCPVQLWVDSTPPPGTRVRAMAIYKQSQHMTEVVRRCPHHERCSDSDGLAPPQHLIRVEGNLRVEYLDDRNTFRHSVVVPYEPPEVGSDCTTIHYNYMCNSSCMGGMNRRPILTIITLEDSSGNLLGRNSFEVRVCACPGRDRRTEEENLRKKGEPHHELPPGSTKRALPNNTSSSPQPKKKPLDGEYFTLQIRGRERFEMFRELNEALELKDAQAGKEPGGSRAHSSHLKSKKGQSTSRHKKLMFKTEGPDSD

In the case of `O=C(CCCCCN1CCN(c2ccccc2-c2ccccc2)CC1)NC1CCCc2ccccc21` (stereo not drawn), the activation in assay [1] is -20.9%. Further, the Potency result in assay [2], in assay [3] and in assay [4] was “inactive” each time.
As usually defined, the viability is a read-out of living cells in per cent, often relative to untreated cells. For `CCCN(CCC)C(=O)C(CCC(=O)O)NC(=O)c1ccccc1` (stereo not drawn), in assay [1], the activation is -4.18% and 0.787%. The Potency result in assay [2], in [3], in [4], in assay [6], in assay [7] and in assay [8] was “inactive” throughout. For the same molecule, the Potency result in assay [9], in [10] and in assay [11] was “inactive” throughout. For the same molecule, in [5], the viability is 109%.
Regarding `Nc1nc(Nc2ccccc2)nc2c1ncn2[C@@H]1O[C@H](CO)[C@@H](O)[C@H]1O`, in [1], the activation was 8.56%. The Potency result in assay [2], in assay [3] and in [4] was “inactive” throughout.
Turning to `Clc1ccc(N2CCN(Cc3cc4ccccn4n3)CC2)cc1`, the activation in assay [1] was -21.6%. Also, the Potency result in [2], in [3] and in assay [4] was “inactive” in each case.
As to `CC(C)(C)c1ccc(/C=C/C(=O)Nc2ccc3c(c2)OCCO3)cc1`, the activation in [1] was -15.3%. Moreover, the Potency entry in assay [2], in assay [3] and in [4] was “inactive” in each case.
For `C[C@H](CS)C(=O)N1CCC[C@H]1C(=O)O`, the activation in [1] was 1.67% and -24.1%. Further, the Potency result in assay [2], in [3] and in [4] was “inactive” each time.
Regarding `Cc1cc(C(C)(C)C)cc(C)c1CC1=NCCN1`, in assay [1], the activation was 4.18% and 6.06% and -36%. Besides, the Potency result in assay [2], in assay [3], in assay [4] and in assay [11] was “inactive” in each case.
In the case of `NC(=O)c1ccc2[nH]ccc2c1`, the activation in [1] was 3.04%. The Potency result in assay [2], in [3], in [4], in assay [6], in [7] and in assay [8] was “inactive” throughout. In addition, the Potency result in [9], in assay [10] and in assay [11] was “inactive” in each case.
As for `NCCCCNCCCN`, in assay [1], the activation was -3.21% and -16.4%. Moreover, the Potency result in [2], in assay [3] and in [4] was “inactive” in each case. The Potency in assay [7] was 10.5 µM (active); in assay [8], 23.5 µM (active).
Consider `CC(=O)N1CCN(c2ccc(OC[C@H]3CO[C@](Cn4ccnc4)(c4ccc(Cl)cc4Cl)O3)cc2)CC1`, for which the activation in [1] was -11.5% and -0.0769%. The Potency result in assay [2], in [3], in assay [4], in assay [6], in assay [7] and in assay [8] was “inactive” throughout. Also, the Potency entry in assay [9] and in assay [10] was “inactive” each time.
Turning to `Oc1ccc2ccccc2c1SSc1c(O)ccc2ccccc12`, the activation in assay [1] was -0.0951%. The Potency entry in [2] and in assay [4] was “inactive” each time. Moreover, the Potency in assay [3] is 14.1 µM (active); in assay [6], 6.61 µM (active); in [7], 16.6 µM (active); in assay [8], 18.6 µM (active); in assay [9], 23.5 µM (active); in [10] it was 20.9 µM (active). Further, in [11], the Potency is 20.9 µM (active).
For `CC(=O)Oc1ccccc1C(=O)O`, the activation in [1] is 23.2% and 81.8% and -5.87%. The Potency entry in assay [2], in assay [3], in assay [4], in assay [7], in assay [8] and in [9] was “inactive” throughout. Besides, the Potency entry in assay [10] and in [11] was “inactive” in each case.
Regarding `Cc1cc(C)c(/C=C2\C(=O)Nc3ccccc32)[nH]1`, the activation in assay [1] is -35.1%. Moreover, the Potency is 30.1 µM (active) in assay [2], 0.742 µM (active) in assay [7], 0.296 µM (active) in assay [8] and 11.8 µM (active) in assay [10]. Moreover, the Potency result in [3], in [4] and in [9] was “inactive” throughout. Further, the viability in assay [5] is 96.4%.
For `CC(C)c1ccc2c(c1)c(SC(C)(C)C)c(CC(C)(C)C(=O)O)n2Cc1ccc(Cl)cc1`, the activation in [1] was 10.9% and -49%. Moreover, the Potency entry in assay [2], in assay [3], in assay [4] and in [9] was “inactive” throughout. Besides, the Potency in assay [6] is 20.9 µM (active); in [8], 23.5 µM (active); in assay [10], 20.9 µM (active).
As to `Cn1cnc([N+](=O)[O-])c1Sc1ncnc2nc[nH]c12`, in assay [1], the activation is -10%. In addition, the Potency result in assay [2], in assay [3], in assay [4] and in [9] was “inactive” in each case. Further, the Potency in assay [5] was 1.66 µM (active); in assay [11] it was 0.468 µM (active).
Regarding `CS(=O)(=O)Nc1ccc([N+](=O)[O-])cc1Oc1ccccc1`, the activation in assay [1] is -3.95% and 5.46% and -33.6%. Moreover, the Potency entry in assay [2], in assay [3], in assay [4], in assay [7], in assay [8] and in [9] was “inactive” in each case. In addition, the Potency result in assay [10] and in [11] was “inactive” each time. The viability in [5] is 107%.
`C[C@H]1O[C@@H](n2cc(F)c(=O)[nH]c2=O)[C@H](O)[C@@H]1O`: the activation in [1] is 2.35%. The Potency entry in [2], in assay [3] and in assay [4] was “inactive” each time. For the same molecule, the Potency in [7] was 13.2 µM (active).
Regarding `CCN1CCCC1CNC(=O)c1cc(S(=O)(=O)CC)c(N)cc1OC` (stereo not drawn), the activation in [1] is -0.505% and -9.21% and -28.2%. In addition, the Potency result in [2], in assay [3], in [4], in [7], in assay [8] and in assay [9] was “inactive” in each case. In addition, in assay [11], the Potency entry was “inactive”. In addition, the viability in assay [5] was 122%.
As for `CC(C)(Oc1ccc(C2CC2(Cl)Cl)cc1)C(=O)O` (stereo not drawn), the activation in [1] is -8.47% and 20.1% and -16.4%. For the same molecule, the Potency entry in [2], in assay [3], in [4], in assay [7], in [8] and in assay [9] was “inactive” in each case. Besides, the Potency entry in assay [10] and in assay [11] was “inactive” each time. Further, the viability in assay [5] is 114%.

The values are drawn from PubChem BioAssay (NCATS).
